The structures appear in SMILES notation. Calls of active or inactive are those of the source.

Assay [1] deals with Plasmodium falciparum Sir2 (PF13_0152, Sir2A). The experiment in a line: pfSir2 binders on small-molecule microarrays, primary screen, biochemical, small-molecule microarray, 635 nm fluorescence (AID 1098).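 Note: score merges spot fluorescence intensity with its signal-to-noise ratio.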 The note with it: small-molecule microarray binding, fluorescence 635 nm; higher = more signal.
Assay [2] is described as follows: small-molecule microarray binders of probe aDKK1, primary screen, biochemical, biotinylated probe, 635/667 nm fluorescence (AID 1099).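 Note: score merges 667nm spot fluorescence with signal to noise across triplicate slides.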 To be noted: higher = more signal.
A short description of assay [3]: small-molecule microarray binders of probe aCHRDL2, primary screen, biochemical, biotinylated probe, 635/667 nm fluorescence (AID 1100). The note with it: higher = more signal.
Assay [4] can be described thus: splicing luciferase reporter signal modulators, primary screen, spliceosome inhibition project, cell-based, HEK293, splice +/- reporter (AID 1101).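 Note: HEK293 cells carrying a splicing-competent luciferase reporter gene; test concentration not given here.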 The note with it: luminescence, 24 h, higher = more signal, called active from +8 up or from −8 down. A general note: Reporter assays use an easily measured gene product as a stand-in for the process of interest.
The target of assay [5] is Fibroblast growth factor 10 (Homo sapiens) (UniProt O15520). The experiment in a line: FGF10 binders on small-molecule microarrays, primary screen, biochemical, small-molecule microarray, 635 nm fluorescence (AID 1102). To be noted: FGF10 binding, fluorescence 635 nm, higher = more signal.
Chain of Fibroblast growth factor 10 (Homo sapiens) (O15520 whole entry, looked up): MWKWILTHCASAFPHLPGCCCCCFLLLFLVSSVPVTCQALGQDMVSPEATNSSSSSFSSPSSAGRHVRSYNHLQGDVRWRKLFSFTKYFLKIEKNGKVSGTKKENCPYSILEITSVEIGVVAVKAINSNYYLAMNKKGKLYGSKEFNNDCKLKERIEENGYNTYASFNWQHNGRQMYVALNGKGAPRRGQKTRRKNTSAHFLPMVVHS
The subject of assay [6] is glycogen synthase kinase-3 (GSK3A per assay name; protocol says GSK3B). Briefly: GSK3 binders on small-molecule microarrays, primary screen, biochemical, small-molecule microarray, 635 nm fluorescence, GSK3A (AID 1103). Note: the record names both GSK3A and GSK3B. The note with it: small-molecule microarray binding, fluorescence 635 nm; higher = more signal.
Assay [7] addresses Epidermal growth factor receptor (Homo sapiens) (UniProt P00533). Briefly: EGFR binders on small-molecule microarrays, primary screen, biochemical, small-molecule microarray, 635 nm fluorescence (AID 1104).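 Note: score merges 667 nm emission intensity with spot signal to noise over triplicate slides.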 To be noted: EGFR binding, higher = more signal.
For assay [8], the target named is Follistatin-related protein 3 (Homo sapiens) (UniProt O95633). The experiment in a line: FSTL3 binders on small-molecule microarrays, primary screen, biochemical, small-molecule microarray, 635 nm fluorescence (AID 1105).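 Note: score merges emission near 667 nm and signal to noise per printed spot across three slides.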 The note with it: FSTL3 binding, higher = more signal.
Chain of Follistatin-related protein 3 (Homo sapiens) (O95633 whole entry, looked up): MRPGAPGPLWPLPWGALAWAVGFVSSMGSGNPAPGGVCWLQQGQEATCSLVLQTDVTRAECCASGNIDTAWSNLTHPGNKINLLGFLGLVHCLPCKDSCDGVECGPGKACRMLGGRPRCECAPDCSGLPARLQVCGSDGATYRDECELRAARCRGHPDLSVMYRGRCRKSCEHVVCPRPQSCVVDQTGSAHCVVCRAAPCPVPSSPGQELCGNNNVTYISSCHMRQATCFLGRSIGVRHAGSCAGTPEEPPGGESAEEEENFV
Assay [9] has as its target Dickkopf-related protein 1 (Homo sapiens) (UniProt O94907). The experiment in a line: DKK1 binders on small-molecule microarrays, primary screen, biochemical, small-molecule microarray, 635 nm fluorescence scan (AID 1106).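 Note: score merges emission near 667 nm with signal to noise over three replicate slides.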 To be noted: DKK1 binding, higher = more signal.
The test system of assay [10] is Inhibin beta A chain (activin A). The experiment in a line: INHBA (activin A) binders on microarrays, primary screen, biochemical, small-molecule microarray, 635 nm fluorescence scan (AID 1107).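 Note: mouse activin A protein probed at 4.33 µg/mL on printed slides; score merges bound-protein fluorescence near 667 nm with spot signal-to-noise.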 The note with it: small-molecule microarray binding, higher = more signal.
Assay [11] deals with Human papillomavirus type 1a protein E7 (residues 44-93). Briefly: HPV1a E7 fragment binders on microarrays, primary screen, biochemical, small-molecule microarray, residues 44-93, 635 nm fluorescence (AID 1108).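 Note: E7 fragment applied at 1 µg/mL in TBST for 1 h at 4 C; score combines spot fluorescence with its signal to noise ratio.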 To be noted: small-molecule microarray binding, fluorescence 635 nm; higher = more signal.
Assay [12] is described as follows: modulators of HCV replicon luciferase signal, primary screen, HCV replication inhibitor project, Huh7 cells, luciferase reporter (AID 1109).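 Note: huh7 hepatoma cells harbouring a luciferase neomycin HCV replicon reporter; luciferase luminescence as measure of HCV replicon replication; test concentration not given here.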 The note with it: 48 h, higher = more signal. A general note: Replicon systems follow genome replication, usually without infectious particles.
Assay [13] addresses Left-right determination factor 2 (Homo sapiens) (UniProt O00292). Briefly: LEFTY2 binders on small-molecule microarrays, primary screen, biochemical, small-molecule microarray, 635 nm fluorescence scan (AID 1110). To be noted: LEFTY2 binding, higher = more signal.
The target of assay [14] is Calmodulin-1 (Homo sapiens) (UniProt P0DP23). The experiment in a line: CALM1 binders on microarrays, EGTA buffer, profiling panel, biochemical, small-molecule microarray, Cy5-labelled CALM1 (AID 1111).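 Note: labelled calmodulin applied in Tris saline Tween buffer holding calcium plus EGTA and DTT.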 The note with it: Cy5-CALM1 binding fluorescence, higher = more signal.
The target is the same in assay [15]. Briefly: calcium-bound CALM1 binders on microarrays, profiling panel, artefact control for SMM control-protein annotation, biochemical, small-molecule microarray, Cy5-labelled CALM1, plus calcium (AID 1112).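 Note: score merges spot fluorescence with signal to noise from triplicate slides.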 The note with it: Cy5-CALM1 binding fluorescence, higher = more signal.
Assay [16] can be described thus: small-molecule microarray binders of probe aWnt5a, primary screen, biochemical, biotinylated probe, 635/667 nm fluorescence (AID 1113).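 Note: score merges 667 nm fluorescence intensity with signal-to-noise per printed feature.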 To be noted: higher = more signal.
A short description of assay [17]: small-molecule microarray binders of probe aShh, primary screen, biochemical, biotinylated probe, 635/667 nm fluorescence (AID 1114).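 Note: probe is biotin-labelled aShh protein from a stem cell growth factor screen; measures binding of labelled protein to compounds printed on the slide; score merges feature fluorescence at 667 nm with signal-to-noise.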 The note with it: higher = more signal.
Assay [18] in a line: small-molecule microarray binders of probe aNog, primary screen, biochemical, biotinylated probe, 635/667 nm fluorescence (AID 1115).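 Note: probe is biotinylated aNog protein used at 0.15 µg/mL for 1 h at 4 C; z-score combines 667 nm fluorescence of each spot with its signal to noise.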 The note with it: higher = more signal.
In assay [19] the target is Torsin-1A-interacting protein 1 (Homo sapiens) (UniProt Q5JTV8). Briefly: LAP1 binders from COS7 cell lysate, primary screen, small-molecule microarray, 635/667 nm fluorescence (AID 1116). The note with it: COS7-hLAP1 lysate binding, 635 nm fluorescence, higher = more signal.
Chain of Torsin-1A-interacting protein 1 (Homo sapiens) (Q5JTV8 whole entry, looked up): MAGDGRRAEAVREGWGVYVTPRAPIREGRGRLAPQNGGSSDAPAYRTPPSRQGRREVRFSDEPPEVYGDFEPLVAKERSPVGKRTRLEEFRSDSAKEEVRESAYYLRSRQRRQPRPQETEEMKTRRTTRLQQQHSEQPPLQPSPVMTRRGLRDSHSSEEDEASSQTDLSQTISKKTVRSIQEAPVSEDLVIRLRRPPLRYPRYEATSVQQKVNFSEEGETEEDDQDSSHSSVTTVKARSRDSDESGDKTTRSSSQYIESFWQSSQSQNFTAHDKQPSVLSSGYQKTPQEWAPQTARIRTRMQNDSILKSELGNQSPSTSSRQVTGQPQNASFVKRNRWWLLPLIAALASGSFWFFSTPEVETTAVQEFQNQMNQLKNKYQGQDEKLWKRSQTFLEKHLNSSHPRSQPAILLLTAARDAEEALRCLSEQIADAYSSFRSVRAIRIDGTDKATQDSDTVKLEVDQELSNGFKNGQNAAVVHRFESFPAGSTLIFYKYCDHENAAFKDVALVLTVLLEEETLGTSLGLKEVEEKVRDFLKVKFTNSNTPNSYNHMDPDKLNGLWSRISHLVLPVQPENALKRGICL
Assay [20] has as its target Alpha-bungarotoxin (Bungarus multicinctus) (UniProt P60615). The experiment in a line: alpha-bungarotoxin binders on microarray, profiling panel, artefact control for SMM control protein annotation, biochemical, small-molecule microarray, Alexa647 label, 635/667 nm fluorescence (AID 1117). To be noted: alpha-BTX-A647 binding fluorescence, higher = more signal.

Chain of Epidermal growth factor receptor (Homo sapiens) (P00533 whole entry, looked up): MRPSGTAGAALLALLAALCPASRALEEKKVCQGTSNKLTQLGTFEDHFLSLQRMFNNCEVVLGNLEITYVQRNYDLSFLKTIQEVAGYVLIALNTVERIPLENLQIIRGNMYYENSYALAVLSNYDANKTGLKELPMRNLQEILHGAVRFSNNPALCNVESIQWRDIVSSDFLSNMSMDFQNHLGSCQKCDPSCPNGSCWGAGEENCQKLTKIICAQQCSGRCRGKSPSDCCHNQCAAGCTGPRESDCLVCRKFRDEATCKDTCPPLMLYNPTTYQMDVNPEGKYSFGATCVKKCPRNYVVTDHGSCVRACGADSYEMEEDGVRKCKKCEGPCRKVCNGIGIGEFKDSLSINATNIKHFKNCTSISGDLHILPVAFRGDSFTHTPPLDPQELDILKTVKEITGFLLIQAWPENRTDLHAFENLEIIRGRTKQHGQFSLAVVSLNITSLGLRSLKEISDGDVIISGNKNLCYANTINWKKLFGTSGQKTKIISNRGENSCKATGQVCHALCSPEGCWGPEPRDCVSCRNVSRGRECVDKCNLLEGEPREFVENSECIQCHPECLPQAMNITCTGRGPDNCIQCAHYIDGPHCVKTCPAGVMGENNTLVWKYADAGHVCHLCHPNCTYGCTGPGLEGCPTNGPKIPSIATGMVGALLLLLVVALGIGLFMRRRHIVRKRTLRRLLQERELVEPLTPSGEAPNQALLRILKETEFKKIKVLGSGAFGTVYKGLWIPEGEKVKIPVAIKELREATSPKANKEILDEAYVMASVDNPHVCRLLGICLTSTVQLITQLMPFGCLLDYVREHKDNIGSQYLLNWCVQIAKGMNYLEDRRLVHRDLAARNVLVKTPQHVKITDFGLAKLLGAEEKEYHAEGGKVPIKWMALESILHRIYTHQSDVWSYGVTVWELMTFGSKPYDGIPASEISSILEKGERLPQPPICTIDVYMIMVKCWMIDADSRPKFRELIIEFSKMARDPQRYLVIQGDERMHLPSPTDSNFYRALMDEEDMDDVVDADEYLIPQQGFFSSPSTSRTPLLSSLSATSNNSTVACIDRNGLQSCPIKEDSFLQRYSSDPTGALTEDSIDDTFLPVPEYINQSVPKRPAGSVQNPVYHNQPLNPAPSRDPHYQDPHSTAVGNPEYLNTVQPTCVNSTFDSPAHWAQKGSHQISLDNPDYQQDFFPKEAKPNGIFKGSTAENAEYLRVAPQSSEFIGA
Chain of Dickkopf-related protein 1 (Homo sapiens) (O94907 whole entry, looked up): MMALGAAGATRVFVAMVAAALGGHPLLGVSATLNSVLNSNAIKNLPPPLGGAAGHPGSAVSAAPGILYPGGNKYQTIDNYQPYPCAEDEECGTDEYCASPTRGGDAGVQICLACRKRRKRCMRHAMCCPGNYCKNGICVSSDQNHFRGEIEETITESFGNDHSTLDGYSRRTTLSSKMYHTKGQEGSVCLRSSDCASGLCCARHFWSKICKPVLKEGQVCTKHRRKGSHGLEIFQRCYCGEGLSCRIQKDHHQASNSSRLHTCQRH
Chain of Left-right determination factor 2 (Homo sapiens) (O00292 whole entry, looked up): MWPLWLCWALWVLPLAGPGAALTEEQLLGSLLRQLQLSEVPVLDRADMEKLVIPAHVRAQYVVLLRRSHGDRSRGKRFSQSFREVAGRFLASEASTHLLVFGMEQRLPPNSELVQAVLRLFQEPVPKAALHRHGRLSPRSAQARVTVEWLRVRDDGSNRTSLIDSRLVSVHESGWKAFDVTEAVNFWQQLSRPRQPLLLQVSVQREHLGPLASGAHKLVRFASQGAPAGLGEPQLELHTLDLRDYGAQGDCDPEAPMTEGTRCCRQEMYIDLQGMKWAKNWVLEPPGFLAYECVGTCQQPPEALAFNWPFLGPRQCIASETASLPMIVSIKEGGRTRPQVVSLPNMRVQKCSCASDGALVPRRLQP
Chain of Alpha-bungarotoxin (Bungarus multicinctus) (P60615 whole entry, looked up): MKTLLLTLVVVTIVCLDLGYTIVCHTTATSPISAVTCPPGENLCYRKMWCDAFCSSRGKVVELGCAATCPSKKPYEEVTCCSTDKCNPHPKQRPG

Turning to `COCCOC(=O)N1C(=O)[C@@]2(c3cc(C#Cc4ccc(OC)cc4)ccc31)[C@H](c1ccc(O)cc1)N1[C@H](c3ccccc3)[C@H](c3ccccc3)OC(=O)[C@H]1[C@@H]2C(=O)Nc1nc2ccccc2s1`, the composite z-score in assay [1] was 0.666; in assay [2] it was -0.037; in assay [3], 0.0407; in assay [5], 1.22; in assay [6] it was 1.09; in assay [7] it was 0.404. Besides, the composite z-score in assay [8] came to 0.899; in assay [9], 0.446; in assay [10], 0.277; in assay [11] it was 1.37; in assay [13] it was 0.389; in [14] it was 1.18. For the same compound, the composite z-score in assay [15] was 0.907; in [16], -0.0778; in [17], -0.262; in assay [18] it was -0.129; in assay [19], 0.373; in assay [20] it was 0.912. In addition, the z-score in assay [4] was -0.0561 (inactive); in [12], -1.

As to `COc1cc2c(cc1O)C(c1cccs1)N(Cc1ccc([N+](=O)[O-])o1)CC2` (stereo not given), the composite z-score in assay [1] is 1.15; in assay [2], 0.728; in assay [3] it was 0.27; in assay [5], 0.876; in assay [6], 0.0693; in [7] it was -0.033. Further, the composite z-score in assay [8] was -0.0839; in [9] it was -0.466; in assay [10], -0.131; in assay [11] it was 0.665; in assay [13] it was -0.333; in assay [14] it was 1.5. The composite z-score in assay [15] was 0.33; in [16], -0.0303; in [17] it was 0.155; in assay [18], 1.19; in [19], -0.194; in [20], 0.766. Besides, the z-score in [4] is -0.505 (inactive); in assay [12] it was -0.213.

On to `CCOC(=O)C1=CC[C@@H](c2ccc(C(F)(F)F)cc2)N(S(=O)(=O)c2ccc(C)cc2)[C@H]1c1ccccc1`, for which the composite z-score in assay [1] is 0.544; in [2] it was 1; in [3], 1.12; in assay [5], 0.485; in assay [6], 1.31; in [7], -0.0946. Besides, the composite z-score in assay [8] was 0.799; in assay [9] it was -0.305; in assay [10], -0.0699; in assay [11] it was 0.277; in assay [13], 0.221; in assay [14], 2.08. Besides, the composite z-score in assay [15] is 0.55; in assay [16] it was 0.201; in assay [17] it was 0.109; in [18], 1.43; in assay [19] it was 1.51; in assay [20] it was 1.56. The z-score in assay [4] was -2.54 (inactive); in [12] it was -1.1.

Turning to `O=C1C[C@@](C(=O)NCc2ccccc2)(c2ccc([N+](=O)[O-])cc2)[C@@H](c2ccc(CO)cc2)N1CC12CC3CC(CC(C3)C1)C2`, the composite z-score in assay [1] was 1.62; in assay [2], -0.387; in assay [3], -0.371; in assay [5], 1.06; in assay [6], 1.13; in [7], 0.385. For the same compound, the composite z-score stood at 0.837 in [8]; 0.0703 in [9]; 0.0162 in assay [10]; 1.37 in [11]; 0.31 in assay [13]; 0.35 in [14]. The composite z-score was 0.159 in assay [15]; -0.101 in assay [16]; -0.512 in assay [17]; -0.374 in assay [18]; 0.538 in assay [19]; 0.766 in assay [20]. The z-score in [4] was -0.859 (inactive); in assay [12], -2.95.

Take `COC(=O)[C@@]1(Cc2ccc(OC)cc2)[C@H]2c3cc(C(=O)N4CCCC4)n(Cc4nc5ccccc5[nH]4)c3C[C@H]2CN1C(=O)c1ccccc1`: the composite z-score is 1.36 in assay [1]; 1.48 in [2]; 1.34 in [3]; 0.77 in assay [5]; 0.54 in assay [6]; 0.206 in assay [7]. The composite z-score in assay [8] is 1.05; in assay [9] it was -0.49; in assay [10], 1.28; in assay [11], 1.38; in assay [13], -0.413; in assay [14], 2.7. The composite z-score in assay [15] is 1.54; in assay [16] it was 0.216; in assay [17], 0.215; in [18], 2.39; in assay [19] it was 2.79; in assay [20], 1.07. Also, the results for the z-score in assay [4] and in assay [12] were -1.29 (inactive) and -2.61, respectively.

For the origin of these results see PubChem BioAssay.
